Results: PubChem BioAssay (NCI)
The panel holds about 83,000 compounds, 20% with a hit somewhere; the sample as a whole holds those more often.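 Step 1: grow cells in 96-well plates. Step 2: add test compound at a single concentration. Step 3: incubate 48 h. Step 4: record percent growth.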 A number with no mark means an inactive call. The source made the active and inactive calls. The calls were made as follows: active = growth percent below 10; inactive = the rest.

What was measured:
Experiment in all cases: NCI-60 one-dose screen, 48 h (100 = growth as untreated, 0 = no growth, -100 = all killed)
Settings in all cases: 10 µM unless noted
[1] = tested on: SK-MEL-2 melanoma
[2] = tested on: EKVX NSCLC
[3] = tested on: SN12C renal
[4] = tested on: UO-31 renal
[5] = tested on: TK-10 renal
[6] = tested on: ACHN renal
[7] = tested on: CAKI-1 renal
[8] = tested on: A498 renal
[9] = tested on: CCRF-CEM leukemia
[10] = tested on: MOLT-4 leukemia

Structure (SMILES) | growth [1] | growth [2] | growth [3] | growth [4] | growth [5] | growth [6] | growth [7] | growth [8] | growth [9] | growth [10]
CCc1ccc(CCC(=O)Nc2ncc(Cc3ccccc3)s2)o1 | 44.4% | 36.1% | 42.3% | 40.3% | 63.1% | 44.4% | 33.3% | 22.9% | 19% | 22.2%
O=C(O)/C=C/C(=O)Nc1cccc(Cn2nnc3cc(Cl)c(Cl)cc32)c1 | 114% | 94.3% | 104% | 79.5% | 124% | 97.1% | 95% | 108% | 99.4% | 97.1%
CC1(C)CC[C@]2(C(=O)N[C@H](CO)Cc3ccccc3)CC[C@]3(C)C(=CC[C@@H]4[C@@]5(C)CCCNC(C)(C)[C@@H]5CC[C@]43C)[C@@H]2C1 | 107% | 90.9% | 78.6% | 66.5% | 95.5% | 101% | 77.3% | 85.1% | 41.8% | 35.1%
O=C1c2ccccc2C(=O)C1c1ccc(Br)cc1 | 106% | 95.6% | 95.3% | 82.6% | 125% | 97.1% | 82.8% | 85.5% | 75.6% | 101%
CC1CCN(C(=O)CCCl)c2ccccc21 (stereo not given) | 109% | 144% | 99.7% | 75.8% | 95.7% | 117% | 119% | 95.8% | 104% | 118%
O=C1/C=C/[C@@H](O)[C@@H]2C[C@@H](O)C[C@H]2/C=C/CCC[C@@H](O)CCO1 | 122% | 82% | 106% | 108% | 115% | 104% | 83.7% | 66.7% | 116% | 106%
O=C(CCCCCCN1CC(=O)N2[C@H](c3ccc(Br)cc3)c3[nH]c4ccccc4c3C[C@@H]2C1=O)NO | 60.3% | 56.7% | 56.6% | 58.8% | 40.6% | 72.3% | 51.5% | 67.4% | 21% | 5.86% (active)
COc1ccc(-c2cc(-c3ccccc3)nc(N3CCN(CCNc4ccnc5cc(Cl)ccc45)CC3)n2)cc1 | -9.46% (active) | 79.9% | -43.3% (active) | -4.9% (active) | -13.4% (active) | 66.3% | -24.9% (active) | 15.3% | 3.98% (active) | -1.76% (active)
CN(C)CCCC1(c2ccc(F)cc2)OCc2cc(-c3ccc4cc[nH]c4c3)ccc21 (stereo not given) | 87.6% | 61.6% | 58.6% | 30.2% | 92.9% | 36.2% | 30.4% | 81.5% | 33.2% | -8.83% (active)
Cc1ccc(S(=O)(=O)Oc2ccc3sc4cccc(NCCN(C)C)c4c(=O)c3c2)cc1 | -71.2% (active) | -84% (active) | -77.2% (active) | -95.5% (active) | -83.2% (active) | -95.9% (active) | -97.8% (active) | -96% (active) | -45.8% (active) | -32.7% (active)
CCN1C(=O)N(CC)C2C1NN=c1s/c(=C\c3ccc[nH]3)c(=O)n12 (stereo not given) | 23.4% | 47.4% | 39.2% | 39.2% | 61.6% | 42.3% | 27.5% | -4.45% (active) | 4.06% (active) | 20.4%
Cc1nnc(-c2ccc3c(c2)nc(/C=C/c2ccccc2)n3C2CCCCC2)o1 | 82% | 86.8% | 90.1% | 58.2% | 104% | 54.7% | 112% | 97.8% | 53.8% | 43.4%
CCN(CC)CCN1C(=O)c2c(c(C)c3c(oc4ccc(O)cc43)c2C)C1=O | 89% | 83.2% | -41.9% (active) | -92.4% (active) | -13.9% (active) | -80.4% (active) | -6.73% (active) | 91.7% | -14.7% (active) | 10.2%
CCN1C(=O)N(CC)C2C1N=C(SCc1ccc(Cl)cc1)N2/N=C/C=C/c1ccccc1OC (stereo not given) | 57.7% | 62.5% | 77.8% | 54.3% | 96.4% | 61.5% | 42.2% | 54.6% | 46.4% | 55.3%
COC(=O)/C=C1/SC(=Nc2ccc([N+](=O)[O-])cc2)N(CCc2c[nH]c3ccc(O)cc23)C1=O | 39.7% | 64.7% | 45.8% | 53.5% | 85.2% | 53.4% | 71.4% | 80.5% | 10.9% | 10.9%
O=C(NNc1cnccn1)c1nc2cc(F)ccc2n2cccc12 | 40.8% | 17.9% | 13.5% | 16.3% | 40.5% | 7.64% (active) | 7.11% (active) | -42.1% (active) | 4.42% (active) | 5.91% (active)
COc1ccc(/C=C2\COc3ccc(O)cc3C2=O)cc1 | 109% | 105% | 92.5% | 72.7% | 104% | 98.9% | 89.4% | 110% | 3.13% (active) | 74.5%
C=C(C)[C@@H]1CC[C@]2(COC(C)=O)CC[C@]3(C)[C@H](CC[C@@H]4[C@@]5(C)CCCN(C(C)=O)C(C)(C)[C@@H]5CC[C@]43C)[C@@H]12 | 61.3% | 90% | 67.5% | 77% | 90.3% | 27.9% | 24.3% | 108% | 59.9% | -9.89% (active)
CCOC(=O)c1ccccc1-c1c2ccc(=[N+](C)C)cc-2oc2cc(N(C)C)ccc12 | 4.77% (active) | 34.5% | 7.33% (active) | 52.1% | 32% | 6.36% (active) | -26.9% (active) | 0.621% (active) | 30.3% | 31.5%
Cc1ccc(S(=O)(=O)c2nc(-c3ccccc3)oc2Sc2nc3ccccc3s2)cc1 | 88.6% | 97.1% | 61.4% | 64.3% | 111% | 96.8% | 91.5% | 80.4% | 23.6% | 12.3%
CC(C)CCN(CCC(C)C)CC(O)c1cc2c(c3ccccc13)CCCC2 (stereo not given) | 76.4% | 73% | 68.6% | 48.7% | 102% | 52.4% | 77.2% | 52.5% | 65.6% | 55.6%
C=C1C(=O)O[C@H]2[C@H]1CC/C(COC(=O)NCc1ccc(Cn3c(=O)sn(-c4ccc(C#N)cc4)c3=O)cc1)=C\CC[C@@]1(C)O[C@@H]21 | 84.8% | 92.2% | 50.3% | 75.9% | 48.9% | 79.5% | 58.4% | 120% | 3.9% (active) | 30%
COC(=O)c1cc(Br)ccc1O | 101% | 113% | 99.5% | 95.1% | 95.5% | 99.5% | 101% | 101% | 98.6% | 103%
COc1cc(OC)cc(-c2ccc(-c3ccc(C(=N)N)o3)o2)c1 | 88.1% | 85.2% | 53% | 67.3% | 83.7% | 72.6% | 81.3% | 68.5% | 48.3% | 31.4%
COc1ccc2c(c1)c(-c1nc(-c3c[nH]c4ncccc34)cs1)cn2CCO | 48.7% | 34.9% | 63.5% | 16.1% | 58.3% | 26.7% | 35.5% | -0.474% (active) | 41.3% | 55%
COc1cc2c(cc1OCCCCN1CCN(C(=S)SCCC(C#N)(c3ccccc3)c3ccccc3)CC1)N=C[C@@H]1CCCN1C2=O | -95.1% (active) | -94.8% (active) | -57.4% (active) | 10.8% | -79.6% (active) | -68.8% (active) | -64.7% (active) | -95% (active) | -20.2% (active) | -13.2% (active)
